Test results taken from ChEMBL document CHEMBL3988442, “University of Dundee, Small-Polar-MMV Screening Library” (2021).
The campaign covered roughly 53,000 compounds. About 900 (1.7%) showed an effect of 50% or more. Many of the other results were omitted from the sample, so strong results are more common in it than they were.

tested on: Mycobacterium tuberculosis; test: Cornell - Phenotypic assay to identify agents that inhibit growth of Mycobacterium tuberculosis; assay type: functional; design: scale not given: direction of the effect not stated beside the values; settings: 10 mM as filed; unlikely as a test dose

First: COc1cccc(Nc2nc(-c3ccncc3)nc3c2CNCC3)c1.Cl
Second: Cl.NC1CCc2nc(-c3ccncc3)nc(Nc3cccc(F)c3)c2C1 (stereo not given)
The “Percent Effect” value of the first is lower: -3.556% for the first, 61.47% for the second.

First: O=C(Nc1cccc(F)c1)NC1CCN(Cc2ccncc2)CC1
Second: NC(=O)C1CCCN1Cc1cccc(NC(=O)c2ccc(Cl)cc2F)c1 (stereo not given)
The “Percent Effect” value of the first is higher: 26.05% for the first, -4.35% for the second.

Going from `Cl.NC1CCc2nc(-c3cccnc3)nc(Nc3ccc(F)cc3)c2C1` (stereo not given) to `c1cncc(-c2nc3c(c(NCC4(c5ccncc5)CC4)n2)CCC3)c1`, the “Percent Effect” value falls from 98.04% to 21.3%.

First: CC(O)CNc1nc(-c2cccnc2)nc2c1CCC2 (stereo not given)
Second: Cc1cc2nc(C(C)C)cc(NCc3ccncc3)n2n1
The “Percent Effect” value of the first is higher: 12.92% for the first, -23.44% for the second.

First: O=C(O)C(F)(F)F.O=C1COC2(CCN(Cc3cccs3)CC2)CN1c1cncnc1
Second: O=C(O)C(F)(F)F.O=C1COC2(COCCN(Cc3ccsc3)C2)CN1c1ccoc1 (stereo not given)
The “Percent Effect” value of the first is higher: 13.06% for the first, -47.88% for the second.

Going from `Cc1cnc(N2C(=O)CSC2c2ccccc2)s1` (stereo not given) to `O=C(c1ccnnc1)N1CC[C@@H](O)[C@@H]1Cc1ccccc1`, the “Percent Effect” value falls from 7.465% to -23.76%.

Compared with `Cn1cnnc1CN1CCC2(CCCN(C3CCCCC3)C2=O)C1` (stereo not given), `COc1ccc2c(c1)C(=O)N(C)C1(CCN(CC3CC3)CC1)N2` is lower in “Percent Effect” value: 8.326% for the first, -6.53% for the second.

Compared with `CN(C)CCCNC(=O)c1ccccc1NC(=O)c1ccccc1Cl`, `CN(CC(=O)N(CCC#N)c1ccccc1)C1CCc2ccccc21` (stereo not given) is higher in “Percent Effect” value: 2.69% for the first, 6.676% for the second.

Going from `O=C(NCCCN1CCOCC1)c1ccc(-n2ccc3ccccc32)s1` to `O=C(NCCCN1CCCCC1)c1ccc(-n2ccc3ccccc32)s1`, the “Percent Effect” value rises from -5.378% to 59.15%.

Going from `O=C(NCCCN1CCCC1=O)c1ccc(-n2ccc3ccccc32)s1` to `CCOCCCn1c(NC(=O)c2ccc(C)nc2)nc2ccccc21`, the “Percent Effect” value rises from 19.74% to 49.04%.

Going from `O=C(NCc1cccnc1)[C@H]1C[C@@H]2CCN(c3ccncn3)C[C@H]2O1.O=C(O)C(F)(F)F.O=C(O)C(F)(F)F` to `Cc1ccc(N2CCCC3(COCCN(c4nccs4)C3)C2)nn1.O=C(O)C(F)(F)F.O=C(O)C(F)(F)F` (stereo not given), the “Percent Effect” value rises from 15.26% to 20.96%.

Compared with `CCOCCCn1c(NC(=O)c2scnc2C)nc2ccccc21`, `CCOCCCn1c(NC(=O)c2cnn(C)c2)nc2ccccc21` is higher in “Percent Effect” value: 74.98% for the first, 87.33% for the second.

Compared with `Cc1ncsc1C(=O)Nc1ccccn1`, `CCOC(=O)CNC(=O)c1scnc1C` is higher in “Percent Effect” value: 6.488% for the first, 8.54% for the second.

Compared with `Cn1cc(NC(=O)Cn2c(CS(C)(=O)=O)nc3ccccc32)cn1`, `Cc1cc(NCCNS(=O)(=O)c2cn(C)nc2C)c2ccccc2n1` is higher in “Percent Effect” value: -19.06% for the first, 11.79% for the second.

First: Cc1ccc(CC(=O)NC(C)C(=O)N2CCS(=O)(=O)CC2)s1 (stereo not given)
Second: CC(NC(=O)Cc1ccccc1F)C(=O)N1CCS(=O)(=O)CC1 (stereo not given)
The “Percent Effect” value of the first is higher: 63.58% for the first, 19.17% for the second.

Going from `O=C(NCCc1ccc(Cl)s1)N1CCS(=O)(=O)CC1` to `CN1CCN(C(=O)c2nnc3ccc(Cl)cc3n2)CC1`, the “Percent Effect” value rises from 3.625% to 64.7%.

First: CC(C)n1ccc(CN2CCN(c3cc(NC4CC4)nc(N)n3)CC2)c1
Second: CC(C)c1noc(CN2CCN(C(=O)c3cc(Cl)ccc3F)CC2)n1
The “Percent Effect” value of the first is lower: 13.37% for the first, 34.44% for the second.

Going from `CSCCC1c2nc[nH]c2CCN1Cc1cc(Cl)ccc1O` (stereo not given) to `CSCCC1c2nc[nH]c2CCN1Cc1ccccc1C#N` (stereo not given), the “Percent Effect” value falls from 102.1% to 19.15%.

Going from `CSCCC1c2nc[nH]c2CCN1Cc1ccccc1C(F)(F)F` (stereo not given) to `O=C(c1ccc(COc2ccccc2Cl)o1)N1N=CCC1(O)C(F)(F)F` (stereo not given), the “Percent Effect” value falls from 2.921% to 1.91%.

Going from `CN1C[C@@H](N)C[C@H]1C(=O)N1CCC(Cc2ccc(F)cc2)CC1` to `COCCN1C(=O)CC(N2CCN(c3ccc(F)cc3)CC2)C1=O` (stereo not given), the “Percent Effect” value rises from -16.49% to 4.981%.

First: C1CC(CN2C[C@@H]3C[C@@H](c4nnc(C5CC5)o4)O[C@@H]3C2)C1
Second: Cc1ccc(CN2CCCC(c3cnccn3)C2)s1 (stereo not given)
The “Percent Effect” value of the first is lower: -19.97% for the first, 14.09% for the second.

Going from `Cn1cc(S(=O)(=O)Nc2c(F)cccc2N2CCCC2)cn1` to `O=S(=O)(Nc1c(F)cccc1N1CCCC1)c1cncc(F)c1`, the “Percent Effect” value rises from -1.726% to 35.26%.

Compared with `N#Cc1cccc(S(=O)(=O)Nc2c(F)cccc2N2CCCC2)c1`, `O=C(O)c1csc(S(=O)(=O)Nc2c(F)cccc2-n2cccn2)c1` is lower in “Percent Effect” value: 53.51% for the first, -80.25% for the second.

Compared with `CNC(=O)c1cccc(CC2COCCN(Cc3ccsc3)C2)n1` (stereo not given), `CCN(CC1CCCN(CCc2cccc(OC)c2)C1)C(=O)CCSC` (stereo not given) is lower in “Percent Effect” value: -5.574% for the first, -29.92% for the second.

Compared with `CC1c2ncc(COCC3CC3)n2CCN1C(=O)c1ccnn1C` (stereo not given), `O=C(c1ccoc1)N1CC[C@@H]2O[C@@H](COCc3ccncc3)CC[C@@H]21` is lower in “Percent Effect” value: 18.95% for the first, 17.45% for the second.

Compared with `OCCn1nccc1C1CCN(CCOc2ccccc2)CC1`, `OCC1(CC2CCCCO2)CCN(c2cnc3ccccc3n2)CC1` (stereo not given) is higher in “Percent Effect” value: -26.3% for the first, 107% for the second.

Going from `O=C(c1ccc(S(=O)(=O)N2CCSCC2)cc1)N1CCC(O)C1` (stereo not given) to `COC(=O)C1CCN(C(=O)c2ccc(N(C)S(C)(=O)=O)c(C)c2)CC1`, the “Percent Effect” value falls from 10.6% to -22.29%.

First: CCc1nc(C(=O)N2CCN(C)CC2)nn1-c1ccccc1Cl
Second: Cc1ccc2cc(C(=O)N3CCCN(C)CC3)ccc2n1
The “Percent Effect” value of the first is lower: -21.83% for the first, -5.453% for the second.

Compared with `COC(=O)C1CCN(C(=O)c2nnc3ccc(C)cc3n2)CC1`, `COC(=O)C1CCN(C(=O)c2nnc3ccc(Cl)cc3n2)CC1` is higher in “Percent Effect” value: -19.31% for the first, 106.2% for the second.

Compared with `COc1ccccc1CCN1CCCC(CN(C)Cc2ccc(C)o2)C1` (stereo not given), `CC1=N[C@@]2(CC[C@@H]3CN(C(=O)NCc4ccccc4C)C[C@@H]32)C(=O)N1` is higher in “Percent Effect” value: 14.72% for the first, 15.83% for the second.

First: Cc1nn(C)cc1C(=O)N1CCC(C(=O)c2nc3ccccc3s2)CC1
Second: Cc1c(C(=O)N2CCC(C(=O)c3nc4ccccc4s3)CC2)cnn1C
The “Percent Effect” value of the first is lower: 26.37% for the first, 60.09% for the second.

Going from `Cn1nc(Cl)cc1C(=O)N1CCC(C(=O)c2nc3ccccc3s2)CC1` to `Cc1nnsc1C(=O)N1CCC(c2nc3ccccc3[nH]2)CC1`, the “Percent Effect” value rises from -10.64% to 0.6445%.

Going from `O=C(c1ccc(COc2ccc(Cl)cc2)o1)N1N=CCC1(O)C(F)(F)F` (stereo not given) to `Cc1cccc(OCc2ccc(C(=O)N3N=CCC3(O)C(F)(F)F)o2)c1` (stereo not given), the “Percent Effect” value falls from 61.62% to 29.06%.

Compared with `CCOC(=O)C1CCN(C(=O)c2cc(F)ccc2-n2cnnn2)CC1`, `Cc1ccc(F)cc1C(=O)N1CCOCC12CCCC2` is higher in “Percent Effect” value: -0.0971% for the first, 20.33% for the second.

First: CCc1c(C)sc2c1c(N)nc(=O)n2CCN1CCCCC1
Second: CCC(CN1CCOCC1)n1cncc1-c1ccc2c(c1)CCN2CC.Cl (stereo not given)
The “Percent Effect” value of the first is higher: 22.93% for the first, 11.86% for the second.

First: Cc1ccc(CN2C[C@H](OCC3CCOCC3)[C@H]3COC[C@H]32)o1.O=C(O)C(F)(F)F
Second: O=C(O)C(F)(F)F.c1ccc(N2CCCC3(COCCN(c4nccs4)C3)C2)nc1 (stereo not given)
The “Percent Effect” value of the first is lower: -26.82% for the first, 51.66% for the second.

First: c1ccc(N2CCOCC3(CCCN(c4nccs4)C3)C2)nc1 (stereo not given)
Second: Cc1cc(N2CCC(CO)(CC3CCCCO3)CC2)nc2ccccc12 (stereo not given)
The “Percent Effect” value of the first is higher: 23.66% for the first, -1.855% for the second.

First: Cc1nc(Cn2c3c(ccc2=O)CC(NC(N)=O)CC3)cs1 (stereo not given)
Second: O=C1CC(N2CCN(c3ccccc3O)CC2)C(=O)N1Cc1cccs1 (stereo not given)
The “Percent Effect” value of the first is lower: -11.16% for the first, 63.35% for the second.

Compared with `CC(C)c1noc(CCC(=O)Nc2cc(F)ccc2F)n1`, `CC(C)c1noc(C[S+]([O-])CC(=O)Nc2cc(F)ccc2F)n1` (stereo not given) is higher in “Percent Effect” value: -35.92% for the first, 57.68% for the second.

Going from `CC(C)c1noc(C[S+]([O-])CC(=O)Nc2ccc(F)c(F)c2)n1` (stereo not given) to `CC(C)c1noc(CCCC(=O)Nc2cccc(F)c2)n1`, the “Percent Effect” value falls from 60.65% to -20.44%.

Compared with `CC(C)CCc1noc(C[S+]([O-])CC(=O)NCc2ccccc2)n1` (stereo not given), `c1cncc(CNCCc2cccs2)c1` is higher in “Percent Effect” value: -9.037% for the first, 34.29% for the second.

Going from `Cc1cc(C)n(C2CCCN(C(=O)c3ccc(N(C)C)nc3)C2)n1` (stereo not given) to `Cn1ccc(C2CCCCCN2C(=O)c2cccnc2)n1` (stereo not given), the “Percent Effect” value falls from -19.67% to -55.79%.

Going from `Cl.Fc1cccc(F)c1Cn1c(C2CCCNC2)cc2cccnc21` (stereo not given) to `O=C(c1ncccn1)N1C[C@@H]2CC[C@H](Oc3cccc(F)c3)[C@@H]2C1`, the “Percent Effect” value falls from 30.15% to 15.44%.

First: Cc1cn2nc(Sc3nnnn3C)sc2n1
Second: Cc1cc(NC(=O)CN2CCCC2Cn2nc(C)nc2C)on1 (stereo not given)
The “Percent Effect” value of the first is lower: -10.32% for the first, 9.67% for the second.

Going from `COc1ccc2c(c1)C(=O)N(C)C1(CCN(C(=O)OC(C)(C)C)CC1)N2` to `COc1ccc2c(c1)C(=O)N(C)C1(CCN(CC=C(C)C)CC1)N2`, the “Percent Effect” value falls from 105.8% to 0.8841%.

Going from `Cc1cc(N2CCC(CO)(CC3CCCCO3)CC2)c2ccccc2n1` (stereo not given) to `COCCN1C(=O)CC(N2CCN(c3ccccc3)CC2)C1=O` (stereo not given), the “Percent Effect” value rises from 0.8134% to 12.26%.

Compared with `O=C(c1ccc[nH]1)N1CCOCC12CCCC2`, `Cc1[nH]ccc1C(=O)N1CCOCC12CCCC2` is higher in “Percent Effect” value: -33.44% for the first, 102.6% for the second.

Compared with `O=C1CC(N2CCN(c3ccc(F)cc3)CC2)C(=O)N1Cc1cccs1` (stereo not given), `O=C1CC(N2CCN(c3ccc(O)cc3)CC2)C(=O)N1Cc1cccs1` (stereo not given) is higher in “Percent Effect” value: 42.8% for the first, 104.3% for the second.

Compared with `CCCN1C(=O)CC(N2CCN(c3ccc(F)cc3)CC2)C1=O` (stereo not given), `COCCCN1C(=O)CC(N2CCN(c3ccc(F)cc3)CC2)C1=O` (stereo not given) is higher in “Percent Effect” value: -5.623% for the first, 4.554% for the second.

Compared with `CC(C)CN1C(=O)CC(N2CCN(c3ccc(F)cc3)CC2)C1=O` (stereo not given), `COCCN1C(=O)CC(N2CCN(c3ccc(OC)cc3)CC2)C1=O` (stereo not given) is higher in “Percent Effect” value: 12.43% for the first, 55.38% for the second.
